# Measurements as given in the supplement of paper PMC8728848.
# About 410 targets per protein were measured; listed, in parts, are those with the strongest signals and a random draw of the rest.
# B1: OS9 (Arabidopsis thaliana) (protein)
# chain: MRGSHHHHHHGMASMTGGQQMGRDLYDDDDKSRLQIFPAHLVGTFSRNNREPKYKIEFLPEDSPFHPGDNLESMVMLDKHGNRFLCYLPKEEKATSGWTSSQQNISTVMMETQQLVKLKTPDELLQPLSEKCLFRQEGWWSYEFCHQKYVRQLHVEDENKIVQEFFLGTFDPEATAAFNQTVSDASTDASQRYHSHVYTNGTTCDLTGSPREVEVRFVCAETRAMVTSITELSTCKYALTVQCPTLCKHPLFQLEKPVSHTIHCNAIPVEEDATRNKEEQAVDESPKMIADS
# Tests used:
# Assay in all cases: glycan array binding signal (z-score within array); higher = stronger binding
# Details in all cases: glycan notation: IUPAC condensed, linker removed
# [1] = target: Fuc(a1-2)Gal(b1-3)GlcNAc
# Procedure, shortened: (§1)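 Glycan array data were curated from 3228 arrays in the Consortium for Functional Glycomics database and kept only where the protein sequence was available. Glycan names were converted to IUPAC-condensed notation, and columns mapping to the same glycan were averaged. The binding signal is a within-array Z-score, averaged across arrays of the same protein sequence at different concentrations or buffers and across linkers. Negative Z-scores can be read as non-binding.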
# [2] = target: Fuc(a1-2)Gal(b1-3)GlcNAc(b1-3)[Gal(b1-4)GlcNAc(b1-6)]Gal(b1-4)Glc
# Procedure, shortened: as §1
# [3] = target: Fuc(a1-2)Gal(b1-4)[Fuc(a1-3)]GlcNAc(b1-2)Man(a1-3)[Fuc(a1-2)Gal(b1-4)[Fuc(a1-3)]GlcNAc(b1-2)Man(a1-6)]Man(b1-4)GlcNAc(b1-4)[Fuc(a1-6)]GlcNAc
# Procedure, shortened: as §1
# [4] = target: Fuc(a1-2)Gal(b1-4)[Fuc(a1-3)]GlcNAc(b1-3)Gal(b1-4)[Fuc(a1-3)]GlcNAc(b1-3)Gal(b1-4)[Fuc(a1-3)]GlcNAc
# Procedure, shortened: as §1
# [5] = target: Fuc(a1-2)[Gal(a1-3)]Gal(b1-4)GlcNAc(b1-2)Man(a1-3)[Fuc(a1-2)[Gal(a1-3)]Gal(b1-4)GlcNAc(b1-2)Man(a1-6)]Man(b1-4)GlcNAc(b1-4)GlcNAc
# Procedure, shortened: as §1
# [6] = target: Fuc(a1-2)[Gal(a1-3)]Gal(b1-4)GlcNAc(b1-6)GalNAc
# Procedure, shortened: as §1
# [7] = target: Fuc(a1-2)[GalNAc(a1-3)]Gal(b1-4)GlcNAc
# Procedure, shortened: as §1
# [8] = target: Fuc(a1-3)[Gal(b1-4)]GlcNAc(b1-3)Gal(b1-4)[Fuc(a1-3)]GlcNAc(b1-3)Gal(b1-4)[Fuc(a1-3)]GlcNAc
# Procedure, shortened: as §1
# [9] = target: Fuc(a1-3)[Gal(b1-4)]GlcNAc6S
# Procedure, shortened: as §1
# [10] = target: Fuc(a1-3)[Gal3S(b1-4)]GlcNAc
# Procedure, shortened: as §1
# [11] = target: Fuc(a1-3)[Gal3S(b1-4)]GlcNAc6S
# Procedure, shortened: as §1
# [12] = target: Fuc(a1-3)[GalNAc(b1-4)]GlcNAc
# Procedure, shortened: as §1
# [13] = target: Gal(a1-3)Gal(b1-4)GlcNAc
# Procedure, shortened: as §1
# [14] = target: Gal(a1-3)Gal(b1-4)GlcNAc(b1-6)GalNAc
# Procedure, shortened: as §1
# [15] = target: Gal(a1-4)Gal(b1-4)Glc
# Procedure, shortened: as §1
# [16] = target: Gal(b1-3)GalNAc
# Procedure, shortened: as §1
# [17] = target: Gal(b1-3)GalNAc(b1-3)Gal
# Procedure, shortened: as §1
# [18] = target: Gal(b1-3)GlcNAc(a1-3)Gal(b1-4)GlcNAc
# Procedure, shortened: as §1
# [19] = target: Gal(b1-3)GlcNAc(b1-2)Man(a1-3)[Gal(b1-3)GlcNAc(b1-2)Man(a1-6)]Man(b1-4)GlcNAc(b1-4)[Fuc(a1-6)]GlcNAc
# Procedure, shortened: as §1
# [20] = target: Gal(b1-3)GlcNAc(b1-3)Gal(b1-4)GlcNAc(b1-3)Gal(b1-4)GlcNAc(b1-2)[Gal(b1-3)GlcNAc(b1-3)Gal(b1-4)GlcNAc(b1-3)Gal(b1-4)GlcNAc(b1-6)]Man(a1-6)[Gal(b1-3)GlcNAc(b1-3)Gal(b1-4)GlcNAc(b1-3)Gal(b1-4)GlcNAc(b1-2)Man(a1-3)]Man(b1-4)GlcNAc(b1-4)[Fuc(a1-6)]GlcNAc
# Procedure, shortened: as §1
# [21] = target: Gal(b1-3)GlcNAc(b1-6)[Gal(b1-3)]GalNAc
# Procedure, shortened: as §1
# [22] = target: Gal(b1-3)[Fuc(a1-4)]GlcNAc(b1-2)Man(a1-3)[Gal(b1-3)[Fuc(a1-4)]GlcNAc(b1-2)Man(a1-6)]Man(b1-4)GlcNAc(b1-4)[Fuc(a1-6)]GlcNAc
# Procedure, shortened: as §1
# [23] = target: Gal(b1-4)GlcNAc(b1-2)[Gal(b1-4)GlcNAc(b1-6)]Man(a1-6)[GlcNAc(b1-4)][Gal(b1-4)GlcNAc(b1-2)Man(a1-3)]Man(b1-4)GlcNAc(b1-4)GlcNAc
# Procedure, shortened: as §1
# [24] = target: Gal(b1-4)GlcNAc(b1-3)Gal(b1-4)GlcNAc(b1-3)Gal(b1-4)GlcNAc(b1-3)Gal(b1-4)GlcNAc(b1-3)Gal(b1-4)GlcNAc(b1-3)Gal(b1-4)GlcNAc(b1-2)Man(a1-3)[Gal(b1-4)GlcNAc(b1-3)Gal(b1-4)GlcNAc(b1-3)Gal(b1-4)GlcNAc(b1-3)Gal(b1-4)GlcNAc(b1-3)Gal(b1-4)GlcNAc(b1-3)Gal(b1-4)GlcNAc(b1-2)Man(a1-6)]Man(b1-4)GlcNAc(b1-4)GlcNAc
# Procedure, shortened: as §1
# [25] = target: Gal(b1-4)GlcNAc(b1-3)[Gal(b1-4)GlcNAc(b1-6)]Gal(b1-4)GlcNAc
# Procedure, shortened: as §1
# [26] = target: Gal3S(b1-4)Glc6S
# Procedure, shortened: as §1
# [27] = target: GalNAc(a1-3)Gal
# Procedure, shortened: as §1
# [28] = target: GalNAc(b1-3)GalNAc
# Procedure, shortened: as §1
# [29] = target: GalNAc(b1-4)Gal(b1-4)Glc
# Procedure, shortened: as §1
# [30] = target: GalNAc(b1-4)GlcNAc(b1-2)Man
# Procedure, shortened: as §1
binder,measurement,setting,value
B1,glycan array binding signal (z-score),[1],-0.466
same,glycan array binding signal (z-score),[2],2.66
same,glycan array binding signal (z-score),[3],-0.608
same,glycan array binding signal (z-score),[4],4.22
same,glycan array binding signal (z-score),[5],3.36
same,glycan array binding signal (z-score),[6],0.051
same,glycan array binding signal (z-score),[7],-0.828
same,glycan array binding signal (z-score),[8],-0.881
same,glycan array binding signal (z-score),[9],3.45
same,glycan array binding signal (z-score),[10],1.51
same,glycan array binding signal (z-score),[11],-0.706
same,glycan array binding signal (z-score),[12],0.056
same,glycan array binding signal (z-score),[13],-0.724
same,glycan array binding signal (z-score),[14],0.243
same,glycan array binding signal (z-score),[15],2.7
same,glycan array binding signal (z-score),[16],-0.097
same,glycan array binding signal (z-score),[17],3.02
same,glycan array binding signal (z-score),[18],-1.06
same,glycan array binding signal (z-score),[19],-0.157
same,glycan array binding signal (z-score),[20],2.88
same,glycan array binding signal (z-score),[21],0.651
same,glycan array binding signal (z-score),[22],7.5
same,glycan array binding signal (z-score),[23],-0.016
same,glycan array binding signal (z-score),[24],0.798
same,glycan array binding signal (z-score),[25],1.43
same,glycan array binding signal (z-score),[26],0.366
same,glycan array binding signal (z-score),[27],-0.979
same,glycan array binding signal (z-score),[28],0.839
same,glycan array binding signal (z-score),[29],2.57
same,glycan array binding signal (z-score),[30],3.58
